Bioassay records as filed in PubChem BioAssay.
IEC-6 tox: cytotoxicity in IEC-6 intestinal epithelial cells, primary screen, cytotoxicity control for KLF5 inhibitor project, cell-based, luminescence; IEC-6 cytotoxicity, luminescence viability; AID 1825, 2009; actives 0.78% (n = 290,000); inhibition, % at 5 µM;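 further: 0% = plate median of test compound wells and 100% = cytotoxic reference compound wells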
APP transl inh: inhibitors of APP translation via 5'UTR reporter, primary screen, APP 5'UTR luciferase, SH-SY5Y cells | SH-SY5Y APP 5'UTR-luciferase reporter, luminescence | inhibition, % at 2 µM | actives 0.82% (n = 190,000);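 active means inhibition above a set limit, derived from the sample mean plus 3 SD, cut at about 45% in these data; inconclusive means one replicate passes the limit while the other fails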
BaF3 tox: parental Ba/F3 cell viability inhibition, counter-screen for JAK2V617F inhibitor project, murine pro-B, CellTiter-Glo luminescence; CellTiter-Glo ATP luminescence; inhibition, % at 5.6 µM; actives 1.1% (n = 220,000);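 active means inhibition above a per-campaign cutoff, the mean inhibition of all tested compounds plus 3 SD, cut at about 27% in these data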;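 further: 0% = DMSO wells and 100% = JAK Inhibitor I control wells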
KLF5 inhibitor: KLF5 expression inhibitors, primary screen, DLD-1 cells, luminescence; inhibition, % at 5 µM; DLD-1 KLF5 promoter-luciferase reporter; actives 0.23% (n = 290,000);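 active means inhibition above a per-plate limit of that plate's mean compound inhibition plus 3 SD, cut at about 60% in these data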;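 further: 0% = DMSO wells and 100% = LY294002 at 200 µM; higher means less KLF5 promoter-driven luciferase light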
Ba/F3 V617F tox: reduced viability of JAK2V617F-dependent Ba/F3 cells, primary screen, JAK2V617F inhibitor project, cell-based, Ba/F3 EpoR-JAK2V617F, luminescence; actives 1.1% (n = 220,000); ATP luminescence; inhibition, % at 5.6 µM;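 active means inhibition above the campaign mean plus 3 SD over all tested compounds, cut at about 24% in these data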;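 further: cytokine-independent growth of Ba/F3 cells driven by EpoR plus mutant JAK2; 0% = DMSO-treated cells and 100% = JAK inhibitor I control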
aSyn 5UTR inh: MLPCN primary screen, SNCA 5' untranslated region; alpha-synuclein 5'UTR reporter, inhibitor activity; actives 0.82% (n = 300,000); AID 1813, 2009; inhibition, % (tested at 7.5 µM); in the data active means inhibition above about 60%; inconclusive means no clear call, values can overlap the other calls;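 further: H4 neuroglioblastoma cells stably carrying SNCA 5'UTR luciferase fusion; 0% = DMSO wells and 100% = positive control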
IEC-6 cytotox cf: cytotoxic compounds in IEC-6 epithelial cells, confirmation, cytotoxicity control, cell-based, luminescence. IEC-6 rat intestinal epithelial viability. AID 1907, 2009. inhibition, % at 5 µM. shares compounds with IEC-6 tox. actives 63% (n = 1,900);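 further: 0% = vehicle and 100% = reference cytotoxic drug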
Numbers without * were called inactive; ? = inconclusive; / = no result given. Rows were chosen to be rich in hits. Some 2.1% of all compounds tested hit in one or more screens of this group. Unless noted, no stated cut-off is given here; in the data, active means inhibition above about 22%; inactive means the rest.

SMILES	IEC-6 tox	APP transl inh	BaF3 tox	KLF5 inhibitor	Ba/F3 V617F tox	aSyn 5UTR inh	IEC-6 cytotox cf
CCc1nc2sc3c(c2c(=O)o1)CCCC3	0	-6	9	11	8	-10	/
O=C(NCc1ccccc1Cl)C1CCCN1C(=O)Nc1ccccc1 (centres undefined)	-3	/	/	-18	/	-8	/
CC(C)N(C(=O)CN1CCC(c2nc3ccccc3[nH]2)CC1)C(C)C	0	/	/	-25	/	15	/
COc1ccc(/C=N/Nc2nnc(C)n2N)cc1OC	102*	-3	11	10	7	-23	4
O=C(NCc1cccnc1)c1ccc([N+](=O)[O-])o1	32*	7	-6	-17	1	-117	16
CCOC(=O)c1ccc(-c2c(-c3cc(OC)c(OC)c(OC)c3)noc2C)cc1F	76*	/	/	59	/	?	57*
CC1CCCC(NC(=O)CCC(=O)NCc2ccccc2)C1C (centres undefined)	-3	/	/	-15	/	6	/
C[C@@H]1C[C@H](O)c2cc(Cl)ccc2N1	1	-11	4	-31	0	2	/
CCOC(=O)c1ccc(NC(=O)Cn2ncc(Cl)c(Cl)c2=O)cc1	35*	96*	63*	-1	56*	-2	32*
N#CC(C#N)=C1C=CC=CN1/C(=C\c1ccco1)C(=O)c1ccccc1	74*	96*	71*	23	92*	/	7
CC(C)NCC(O)Cn1c2c(c3ccccc31)CCc1c-2cnn1-c1ccccc1 (centres undefined)	75*	87*	79*	22	88*	108*	73*
COC(=O)c1ccc(-c2n[nH]c(=O)c3ccccc23)cc1	-3	24	2	-8	-1	3	/
CCOc1cc(N2CCOCC2)c(OCC)cc1NS(=O)(=O)c1ccc(Cl)s1	57*	26	55*	21	17	5	58*
Cc1ccc(N(C)S(=O)(=O)c2ccc(-c3cc(C)no3)s2)cc1	41*	/	/	35	/	-38	5
Cc1ccc(N(C(=O)CNC(=O)c2ccco2)C(C(=O)NC2CCCCC2)c2ccncc2)c(C)c1 (centres undefined)	0	/	/	-15	/	-19	/
Cc1ccc(CSc2[nH]c(=O)ncc2C)cc1	2	/	/	-4	/	-2	/
COC1=C(N)C(=O)c2nc(-c3nc(C(=O)O)c(C)c(-c4ccc(OC)c(OC)c4O)c3N)ccc2C1=O	45*	95*	71*	-10	86*	/	101*
CC1=N/C(=C/c2cccnc2)C(=O)O1	0	4	4	-6	2	15	/
CC(C)NC(=O)Cn1cc(S(=O)(=O)N2CCCC2)c(S(=O)(=O)N2CCCC2)c1	-7	/	/	-2	/	-21	/
Cc1nc2cc(NC(=O)c3ccc([N+](=O)[O-])s3)ccc2s1	30*	/	/	29	/	77*	19
Cc1cc(C[n+]2ccsc2N)c2ncccc2c1	6	/	-13	-6	1	0	/
Cc1ccc(NC(=S)N(CCCN2CCOCC2)Cc2ccco2)cc1Cl	6	6	20	-4	5	-12	/
Cc1ccc(OCC(O)Cn2c(=N)n(Cc3ccccc3)c3ccccc32)cc1 (centres undefined)	9	8	9	-14	3	6	/
O=C1c2ccccc2C(=O)N1c1cccc2cccnc12	44*	-10	10	-23	3	10	9
O=C1C(=O)N(CCS(=O)(=O)c2ccccc2)c2ccc(Cl)cc21	40*	/	/	-15	/	-27	4
SMILES	IEC-6 tox	APP transl inh	BaF3 tox	KLF5 inhibitor	Ba/F3 V617F tox	aSyn 5UTR inh	IEC-6 cytotox cf
Cc1nc(-c2ccc(NC(=O)c3ccccc3C)cc2)cs1	2	-120	9	-94	1	-123	/
CC(C)CNC(=O)NC(=O)COc1ncnc2sccc12	-2	-3	0	-26	-3	15	/
CC(=O)Nc1nc(-c2ccc3ccccc3c2)cs1	8	/	/	-140	/	-143	/
Cc1cc(C(=O)NC2CCCc3c2cnn3-c2ccc(C)c(C)c2)n(C)n1 (centres undefined)	38*	/	/	21	/	6	27*
COc1ccc(-c2cn(-c3ccc(OC)cc3)c3[n+]2-c2ccccc2CC3)cc1	25*	-4	77*	-31	95*	0	26*
NC(=O)c1ccccc1OCc1nnc(-c2ccccc2Br)o1	2	/	/	-98	/	-57	/
O=C1C(Cl)=C(NCc2cccnc2)C(=O)c2ccccc21	99*	/	/	3	/	-141	57*
Cc1ccc(C)c(N=Cc2c(O)c3ccccc3oc2=O)c1	-3	/	/	-37	/	-5	/
CCCCn1c(N)c(N(CC(C)C)C(=O)c2ccc3c(c2)NC(=O)C(C)S3)c(=O)[nH]c1=O (centres undefined)	-7	/	/	-7	/	14	/
COc1ccccc1Nc1c2c(nc3ccccc13)CCC2	48*	/	/	14	/	19	31*
O=C1NC(Cc2ccccc2)C(=O)N1Cc1cc([N+](=O)[O-])cc2c1OCOC2 (centres undefined)	-1	-1	2	-23	-1	-22	/
CCOc1ccc(-c2cc(C(=O)N/N=C/c3cccnc3)c3ccccc3n2)cc1	66*	/	/	5	/	16	45*
CC(=O)c1ccc(Nc2cc(C)nc3c(C)cccc23)cc1	81*	87*	76*	35	77*	8	60*
Cn1c(NC(=O)c2ccc(F)cc2)nc2ccccc21	13	/	/	-120	/	-103	/
COc1ccc(/C=N/Nc2nc3ccccc3[nH]2)cc1OC	8	-42	0	-14	0	-228	/
CCN1CCc2c(sc(NC(=O)c3cc4ccccc4cc3OC)c2C(N)=O)C1	27*	/	/	-20	/	34	2
CCN(CC)S(=O)(=O)c1cccc(-c2n[nH]c(=S)n2/N=C/c2ccc(OC)cc2)c1	-1	-1	10	-31	3	36	/
CCCCn1c(SCc2c(C)noc2C)nc2cc(S(N)(=O)=O)ccc21	30*	-11	62*	-25	68*	-40	7
CCC(=O)Nc1ccc2c(c1)nc1n2CCN(C2CCCCC2)C1	-4	2	-3	-8	-4	-8	/
COc1ccc(/C=C2\COc3ccccc3C2=O)c(OC)c1	26*	/	/	-58	/	-140	-3
Cc1cc(OCC(O)CNC(C)c2ccccc2)ccc1C(C)C (centres undefined)	1	/	/	-12	/	0	/
N#C/C(=N/Nc1ccc(OC(F)(F)F)cc1)C(N)=S	28*	/	68*	-61	50*	-71	35*
Cc1ccccc1NS(=O)(=O)c1ccc(C(=O)N2CCN(S(=O)(=O)c3ccccc3)CC2)cc1	/	/	/	/	/	2	/
O=C(CCc1nnc(COc2ccccc2)o1)NCCc1cccs1	-8	-23	6	-47	-1	1	/
